The structures appear in SMILES notation. Results filed as inconclusive are left out. Entries that show only a call come without a potency. Activity calls are given as the source filed them. Calls come from the whole dose curve; as a rule, active = well fitted cell-killing curve with a large enough effect; inconclusive = small, poorly fitted or top-dose-only effect; inactive = flat fitted curve, though single readings scatter.

For 40 compounds, Potency results are on record in PubChem BioAssay (NCATS).

This test can be described thus: Cell Viability - LYMP2-018 (AID 985).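 Note: compound exposure lasted 24 hr at 37 °C; nearly all actives have a fitted effect of over 50% in size.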 The settings on record: LYMP2-018 lymphoblastoid cells, viability (qHTS); series mostly up to 92.2 µM. From the text:
NIH Chemical Genomics Center [NCGC]
NIH Molecular Libraries Screening Centers Network [MLSCN]
National Institutes of Environmental Health Sciences [NIEHS]
National Toxicology Program [NTP]
We have developed a 1536-well cell-based assay for quantitative high throughput screening (qHTS) against a number of cell lines to determine in vitro cytotoxicity of small molecules. This particular assay uses a human lymphoblastoid cell line (LYMP2-018) purchased from Coriell Institute for Medical Research.
NCGC Assay Protocol Summary:
The CellTiter-Glo luminescent cell viability assay (Promega) is a homogeneous method to measure the number of viable cells in culture. The end point readout of this assay is based on quantitation of intracellular ATP, an indicator of metabolic activity, using the luciferase reaction. Luciferase catalyzes the oxidation of beetle Luciferin to oxyluciferin and light in the presence of ATP. The luminescent signal is proportional to amount of ATP present.
Using the CellTiter-Glo luminescent cell viability assay, the amount of cellular ATP was measured in the lymphoblastoid cell line with complete culture medium following compound treatment for 24 hours. The assay was performed in opaque white Kalypsys 1536-well plates. In the screen, tetraoctylammonium bromide was used as positive control. Library compounds were measured for their ability to cause acute toxicity in the cell line, as reflected by a decrease in intracellular ATP levels, in a concentration-dependent manner. […] AC50 values were determined from concentration-response data modeled with the standard Hill equation.
qHTS protocol for CellTiter Glo lymphoblastoid cellular assay
[Step] [Parameter] [Value] [Description]
1. Reagent; 5 uL; 2500 lymphoblastoid cells/well
2. Time; 5 hr; 37 C incubation
4. Controls; 23 nL; Tetraoctylammonium bromide 6.4pM to 92 uM
5. Time; 24 hr; 37 C incubation
6. Reagent; 5 uL; CellTiter Glo reagent
7. Time; 30 min; Room Temperature
8. Detection; Luminescence; Viewlux plate reader
Keywords: cell viability, cytotoxicity, lymphoblastoid cell line, luminescence, NTPHTS, NTPHTS_NCGC, NIEHS, DSSTox, MLSMR, MLSCN, NIH Roadmap, qHTS, NCGC
Consider `Nc1ccccc1-c1ccccc1`, for which the Potency result is “inactive”.
With `Nc1ccc(Oc2ccc(N)cc2)cc1` the entry was “inactive”; with `N#CC(O)c1ccccc1` (stereo not given), “inactive”.
With `O=C(O)C(Br)CBr` (stereo not given) the entry was “inactive”; with `Oc1c(Cl)cccc1Cl`, “inactive”.
With `CN(C)C(=O)Cl` the entry was “inactive”.
On to `BrCC(Br)C1CCC(Br)C(Br)C1` (stereo not given), for which the Potency entry is “inactive”.
Then `Nc1c(Cl)cc([N+](=O)[O-])cc1Cl`, with “inactive”; and `CC(C)(COCC1CO1)COCC1CO1` (stereo not given), with “inactive”.
As to `CN(C)c1ccc(N=Nc2ccccc2)cc1`, the Potency entry was “inactive”.
Then `CC(=O)NNc1ccccc1`, with “inactive”; and `Oc1cc(Cl)c(Cl)c(Cl)c1`, with “inactive”; and `OCCCCO`, with “inactive”.
Then `ClCC(Br)CBr` (stereo not given), with “inactive”; and `O=[N+]([O-])c1ccc(O)c([N+](=O)[O-])c1`, with “inactive”; and `ClCc1ccccc1`, with “inactive”.
Regarding `Oc1ccc(Cl)c(Cl)c1Cl`, the Potency entry is “inactive”.
Then `N#CCBr`, with “inactive”; and `Oc1cccc(Cl)c1`, with “inactive”; and `O=C(O)C(Br)Br`, with “inactive”.
For the compound `Cc1cc(-c2ccc(N)c(C)c2)ccc1N`, the Potency result was “inactive”.
With `BrC(Br)Br` the entry was “inactive”; with `NC1CCC(CC2CCC(N)CC2)CC1` (stereo not given), “inactive”; with `ClCCCCl`, “inactive”.
Take `Oc1cccc(Cl)c1Cl`: the Potency entry was “inactive”.
Then `CC(C)[N+](=O)[O-]`, with “inactive”; and `ClCC(Cl)CCl`, with “inactive”; and `CCC(Cl)[N+](=O)[O-]` (stereo not given), with “inactive”.
On to `Clc1ccc(C(Cl)(Cl)Cl)c(Cl)c1`, for which the Potency entry was “inactive”.
Then `Clc1cccc(Cl)c1Cl`, with “inactive”.
With `c1ccc(OCC2CO2)cc1` (stereo not given) the entry was “inactive”.
With `CCNCC` the entry was “inactive”; with `N#CCCCCC#N`, “inactive”.
For `CCN(N=O)C(N)=O`, the Potency entry is “inactive”.
Then `Oc1cc(Cl)cc(Cl)c1`, with “inactive”; and `CCCCC(CC)COC(=O)c1ccc(C(=O)OCC(CC)CCCC)c(C(=O)OCC(CC)CCCC)c1` (stereo not given), with “inactive”; and `Nc1c(Br)cc([N+](=O)[O-])cc1[N+](=O)[O-]`, with “inactive”.
With `CC(Cl)(Cl)Cl` the entry was “inactive”; with `C=CCO`, “inactive”.
With `O=C(O)CCl` the entry was “inactive”.
